From PubChem BioAssay (NCATS) come the findings set out here.

Molecules are shown by their SMILES. Records with an inconclusive call do not appear. Entries that show only a call come without a potency. Activity calls are given as the source filed them. Calls follow the shape of the dose curve; as a rule, active = well fitted activation curve with a large enough effect; inconclusive = small, poorly fitted or top-dose-only effect; inactive = flat fitted curve, though single readings scatter.

This assay can be described thus: Primary redox qHTS assay for identification of artifact compounds. (AID 1845223). As to conditions: Amplex Red/HRP redox cycling with DTT, fluorescence; series mostly up to 53.8 µM. The source says:
PI: Alexander Tropsha Ph.D.
UNC Eshelman School of Pharmacy
University of North Carolina, Chapel Hill, North Carolina
Hits from high-throughput screening (HTS) of chemical libraries are often false positives due to their interference with the assay detection technology. In response to this problem, we generated the largest publicly available library of chemical liabilities and developed a free webtool to predict HTS artifacts, both of which are described herein. More specifically, we generated, curated, and integrated HTS datasets for thiol reactivity, redox activity, and luciferase (firefly and nano) activity. Using these curated datasets, we developed and validated several Quantitative Structure-Interference Relationship (QSIR) models to predict nuisance behavior. […] These models were employed for virtual profiling of the National Center for Advancing Translational Science's (NCATS) in-house library, and 256 compounds for each assay were selected for the experimental validation of nuisance behavior. The BA for these external predictions ranged from 58 to 78% for compounds within the applicability domains of the models. […] The models developed in this study, along with aggregation models previously developed by our group (SCAM Detective) were implemented in "Liability Predictor," an online tool which may be used as part of chemical library design or for triaging HTS hits. Both the models and the curated datasets are publicly available at https://liability.mml.unc.edu/.
SEQUENCE No. (e.g., 1, 2, 3, etc.); […] (e.g., Cells, Incubation, Reagent, etc.); VALUE; DESCRIPTION.
1; Reagent; 3 uL; Amplex Red and HRP mixture.
2; Compounds and control; 16 nL; Kalypsis pin tool (Wako USA) equipped with a 1536-well pin head. […]
6; Detection; Fluorescence, ViewLux microplate reader, 525 nm excitation, 598 nm emission.
NOTES (numbers refer to Sequence numbers above)
1. 3 uL of a mixture containing Amplex Red (25 uM final concentration) and horseradish peroxidase (HRP; 250 mU/mL final concentration) in assay buffer (HBSS) was dispensed into all wells of a 1536-well assay plate (solid-bottom black plate; Greiner Bio One, Monroe, NC).
2. A Wako Pin-tool (Wako Automation, Richmond, VA) was used to transfer 16 nL of compounds (consisting of 7-plates in qHTS format, final concentration range 18.3 nM to 114 uM) or control DA3003 (final concentration range 1.22 nM to 40 uM).
3. 15 min. incubation at room temperature protected from light.
4. 1 uL of DTT (prepared fresh; final concentration 250 uM) was dispensed for a final assay volume of 4 uL.
5. Plates were centrifuged (121xg, 15 seconds) and incubated for 30 minutes at room temperature protected from light.
6. Samples were read for fluorescence (Ex/Em = 525(20)/598(25) nm) on a ViewLux CCD imager (PerkinElmer). Data were normalized to DMSO (0% activity) and DA3003 (10 uM final concentration; 100% activity) and the resulting percent inhibition data were fitted to a 4-parameter Hill equation using NCATS in-house software.
In the case of `NC(=O)c1cccc2cn(-c3ccc([C@@H]4CCCNC4)cc3)nc12`, the Potency result is “inactive”. As to `Nc1nc(Nc2ccc(S(N)(=O)=O)cc2)nn1C(=O)c1c(F)cccc1F`, the Potency result was “inactive”. For the compound `C[C@]12CC[C@H](O)CC1=CCC1C2CC[C@]2(C)C(n3cnc4ccccc43)=CCC12` (stereo not given in full), the Potency entry is “inactive”. The same measure for `CS(=O)(=O)N1CCN(Cc2cc3nc(-c4cccc5[nH]ncc45)nc(N4CCOCC4)c3s2)CC1`: “inactive”; for `O=C(O)Cn1nnc(-c2cc(N3CCC(Oc4cc(F)ccc4Br)CC3)no2)n1`: “inactive”.

Regarding `Clc1ccc2ncc(-c3cccc(NC4CNC4)n3)n2c1`, the Potency entry was “inactive”. As to `CCNC(=O)Nc1ccc2ncc(Nc3ccc(C)cc3)nc2n1`, the Potency entry was “inactive”. The same measure for `Cc1cc(CN2CCN(c3c(Br)cnc4nc(-c5ccc(N6CCN(C)CC6)cc5)[nH]c34)CC2)no1`: “inactive”; for `O=C(O)c1ccc2c(c1)nc(Nc1cccc(Cl)c1)c1ccncc12`: “inactive”; for `CC(=O)Nc1nc(C)c(-c2ccc(Cl)c(S(=O)(=O)NCCO)c2)s1`: “inactive”. As for `C=CC(=O)Nc1cccc(Oc2nc(Nc3ccc(N4CCN(C)CC4)cc3)ncc2Cl)c1`, the Potency result is “inactive”. For `CNC(=O)c1ccccc1Nc1nc(Nc2ccc(N3CCOCC3)cc2OC)ncc1Cl`, the Potency result was “inactive”.

`NC(=O)Nc1cc(-c2cccc(F)c2)sc1C(=O)N[C@H]1CCCNC1`: the Potency entry is “inactive”. For `C[C@@H]1COC(Nc2ccc3ncnc(Nc4ccc(OCc5nccs5)c(Cl)c4)c3c2)=N1`, the Potency entry is “inactive”. `CNc1nccc(-c2cccnc2Oc2cc(C(=O)Nc3cccc(C(F)(F)F)c3)ccc2C)n1`: the Potency entry is “inactive”. Take `COc1cc2c(Oc3ccc(NC(=O)C4(C(=O)Nc5ccc(F)cc5)CC4)cc3F)ccnc2cc1OCCCN1CCOCC1`: the Potency result is “inactive”. As for `C[C@]1(CO)CN(c2cc(C(=O)Nc3ccc4c(c3)-c3c(c(C(N)=O)nn3-c3ccc(F)cc3)CC4)c(Cl)cn2)C[C@@]1(C)CO`, the entry is “inactive”. The same measure for `CCS(=O)(=O)c1cccc(-c2cc(C(=O)NC3CCN(C)CC3)c(C)c3[nH]c4ncc(C)cc4c23)c1`: “inactive”; for `COc1cc(C(=O)N2CCC(N3CCN(C)CC3)CC2)ccc1Nc1ncc2c(n1)N(C)c1ccccc1C(=O)N2C`: “inactive”; for `COc1cccc2c(NCc3ccccc3)nc(-n3c(N)nc4ccccc43)nc12`: “inactive”. As for `Cc1ccc(NC(=O)C2(c3ccc4c(c3)OC(F)(F)O4)CC2)nc1-c1cccc(C(=O)O)c1`, the Potency entry is “inactive”. As for `CN(C)CC(C)(C)CNc1nn2c(-c3ccccc3)nnc2cc1C1CCC1`, the entry is “inactive”. Turning to `c1ccc2c(CCNc3ccc(Nc4ccncc4)cc3)c[nH]c2c1`, the Potency entry was “inactive”.

`Cc1cn2cc(C(=O)N(C)CCO)cc(N[C@@H]3CCOc4cccc(C)c43)c2n1`: the Potency result is “inactive”.

For the compound `CC(C)c1nn(-c2c(Cl)cccc2Cl)c2nc(Cc3ccc(OCCO)cc3)[nH]c(=O)c12`, the Potency result was “inactive”. The same measure for `CC1(C)CCC(c2ccc(Cl)cc2)=C(CN2CCN(c3ccc(C(=O)NS(=O)(=O)c4ccc(N[C@H](CCN5CCOCC5)CSc5ccccc5)c(S(=O)(=O)C(F)(F)F)c4)cc3)CC2)C1`: “inactive”; for `Cc1nc(Nc2n[nH]c3c2CN(C(=O)N[C@H](CN(C)C)c2ccccc2)C3(C)C)c2sccc2n1`: “inactive”; for `Cc1cc(C(=O)N2CCN(c3cccc(Cl)c3)CC2)n(-c2ccccc2)n1`: “inactive”. As for `Clc1cccc(-n2nnnc2NCc2ccccc2Oc2ccccn2)c1Cl`, the Potency result is “inactive”. As for `O=C(Nc1nc2cccc(-c3ccc(CN4CCS(=O)(=O)CC4)cc3)n2n1)C1CC1`, the entry is “inactive”; as for `Cc1cnc(Nc2ccc(F)cc2Cl)nc1-c1c[nH]c(C(=O)N[C@H](CO)c2cccc(Cl)c2)c1`, “inactive”; as for `Cc1cn2c(-c3cn[nH]c3)cnc2c(Nc2ccc(C(=O)N3CCNCC3)cc2F)n1`, “inactive”. Regarding `CC(C)c1cc(C(=O)N2Cc3ccc(CN4CCN(C)CC4)cc3C2)c(O)cc1O`, the Potency result was “inactive”. With `Cc1ccc(C(=O)Nc2ccc(CN3CCN(C)CC3)c(C(F)(F)F)c2)cc1C#Cc1cnc2cccnn12`, the Potency result was “inactive”. As for `CCCn1c(=O)c2[nH]c(-c3cnn(Cc4cccc(C(F)(F)F)c4)c3)nc2n(CC)c1=O`, the entry is “inactive”; as for `COc1ccc(F)c(F)c1C(=O)c1cnc(NC2CCN(S(C)(=O)=O)CC2)nc1N`, “inactive”; as for `CN(C)Cc1c(C(=O)NCCOc2ccc(C(=O)NO)cc2)oc2ccccc12`, “inactive”. In the case of `CCn1cc(-c2ccnc3[nH]c(-c4cccc(CN(C)C)c4)cc23)c(-c2ccc(NC(=O)N(C)C)cc2)n1`, the Potency entry was “inactive”. For the compound `COc1ccc(-n2nc(C(N)=O)c3c2C(=O)N(c2ccc(N4CCCCC4=O)cc2)CC3)cc1`, the Potency entry was “inactive”. Regarding `Nc1ncnc2c1c(-c1cccc(OCc3ccccc3)c1)cn2C1CC(CN2CCCC2)C1` (stereo not given), the Potency result was “inactive”.
